Test results as given in the OligoGym collection.

The sequences below were run against C1orf106 (assay: pooled miR-30 sensor sort-seq; sequence = guide strand). Conditions: shRNA.
Note: reference of the scale not given here.

Q: Which sensor-assay potency score (higher = more potent) does the source give for TAAGCCGCTCCGATCCTGCGGC here?
A: Its sensor-assay potency score (higher = more potent) is -0.585.

Q: Which sensor-assay potency score (higher = more potent) does the source give for TAGCTGAGGACACAGCCACTTG here?
A: Its sensor-assay potency score (higher = more potent) is -1.67.

Q: How did the sensor-assay potency score (higher = more potent) turn out when TTGTAAGCCGCTCCGATCCTGC was run?
A: The sensor-assay potency score (higher = more potent) was -0.983.

Q: For TATATAAGGAGATAGAGGCTGT, which sensor-assay potency score (higher = more potent) is on record?
A: The sensor-assay potency score (higher = more potent) was 0.0357.

Q: Which sensor-assay potency score (higher = more potent) does the source give for TATTGAAGTATTTAGCACTAAA here?
A: Its sensor-assay potency score (higher = more potent) is -0.989.

Q: How did the sensor-assay potency score (higher = more potent) turn out when TAAAACATAATCATATCACAGG was run?
A: The sensor-assay potency score (higher = more potent) was -0.615.

Q: TTCAGGTACAAAGACTTGCACA was tested. Which sensor-assay potency score (higher = more potent) did it give?
A: The sensor-assay potency score (higher = more potent) was -0.854.

Q: TAGAACCAGAGCACAGAGCGTT was tested. Which sensor-assay potency score (higher = more potent) did it give?
A: Its sensor-assay potency score (higher = more potent) is -0.706.

Q: Which sensor-assay potency score (higher = more potent) does the source give for TCTAGCAAGACAATACACCACC here?
A: Its sensor-assay potency score (higher = more potent) is -0.714.

The sequences below were run against C1orf109 in the same assay as above. Conditions: shRNA.

Q: Which sensor-assay potency score (higher = more potent) does the source give for TTGAAAAATATCTATACCCTTT here?
A: The sensor-assay potency score (higher = more potent) was -0.465.

Q: For ATCTTGTACAAGATCCTGGTGT, which sensor-assay potency score (higher = more potent) is on record?
A: Its sensor-assay potency score (higher = more potent) is -0.231.

Q: With TTATTAATAATAGTTATCTGGT as the sequence, how does the sensor-assay potency score (higher = more potent) read?
A: The sensor-assay potency score (higher = more potent) was 0.0251.

Q: TAGATGAAGGCAGCAGACCTTG was tested. Which sensor-assay potency score (higher = more potent) did it give?
A: Its sensor-assay potency score (higher = more potent) is -1.04.

Q: Which sensor-assay potency score (higher = more potent) does the source give for TATGTATCGATGATAGCACGTT here?
A: Its sensor-assay potency score (higher = more potent) is 0.283.

Q: Which sensor-assay potency score (higher = more potent) does the source give for TTTAGGTCCACAATAGAGGAAA here?
A: Its sensor-assay potency score (higher = more potent) is -1.1.

Q: For TTTCTCTTCAGGTACGACTTTC, which sensor-assay potency score (higher = more potent) is on record?
A: Its sensor-assay potency score (higher = more potent) is -0.727.

Q: TAAATAGACACTGAAAAGGTAT was tested. Which sensor-assay potency score (higher = more potent) did it give?
A: Its sensor-assay potency score (higher = more potent) is -0.303.

Q: For TTCTTTAGAAACATCAGGGTTC, which sensor-assay potency score (higher = more potent) is on record?
A: The sensor-assay potency score (higher = more potent) was 0.139.

Q: For TATCTTGTACAAGATCCTGGTG, which sensor-assay potency score (higher = more potent) is on record?
A: Its sensor-assay potency score (higher = more potent) is -0.3.

Q: How did the sensor-assay potency score (higher = more potent) turn out when TTTTTAAAAAAAGACAACCTAA was run?
A: The sensor-assay potency score (higher = more potent) was -0.867.

Q: For TGACAAAAGACACAAAACCAGG, which sensor-assay potency score (higher = more potent) is on record?
A: The sensor-assay potency score (higher = more potent) was -1.47.
